Where a name gives a salt, the structure may show the parent alone.
Tested on: Clostridium sporogenes DSM 1664
Experiment: growth (OD595) fold change vs plate DMSO controls (fold change (ratio)); higher = more growth
Conditions: incubation time: 27 h, anaerobic, 37 °C
In short: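 Anaerobic 27 h, 37 °C mGAM 96-well cultures were shaken, then read for absorbance at 595 nm. Values were blank-subtracted and corrected for compound background using 20 µM compound solutions in water. A calibration factor of 5 converted them to OD. Growth is the fold change versus the median of plate DMSO controls. Fold changes above 1.5 were set to NA, and values are the mean of 2 biological replicates.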

Which growth does the source give for `CCCCCCC[N+](CC)(CC)CCCCc1ccc(Cl)cc1` [Clofilium tosylate] (20 µM) here?
Its growth is 1.2.

Which growth does the source give for `N=C(N)NCC1COC2(CCCCC2)O1` (centres undefined) [Guanadrel sulfate] (20 µM) here?
Its growth is 0.98.

Which growth does the source give for `CCCC(CCC)C(=O)O[C@H]1C[C@H]2CC[C@@H](C1)[N+]2(C)C` [Anisotropine Methylbromide] (20 µM) here?
Its growth is 1.04.

`COc1ccc2c(c1)c(CC(=O)OCC(=O)O)c(C)n2C(=O)c1ccc(Cl)cc1` [Acemetacin] (20 µM) was tested. Which growth did it give?
The growth was 0.906.

With `CN1CCCN=C1/C=C/c1cccc(O)c1` [Oxantel pamoate] (20 µM) as the molecule, how does the growth read?
Its growth is 1.1.

`COc1c(O[C@@H]2O[C@H](CO)[C@@H](O)[C@H](O)[C@H]2O)cc2c(c1OC)-c1ccc(SC)c(=O)cc1[C@@H](NC(C)=O)CC2` [Thiocolchicoside] (20 µM) was tested. Which growth did it give?
The growth was 0.996.

For `Cc1c(Nc2ncccc2C(=O)O)cccc1C(F)(F)F` [Flunixin meglumine] (20 µM), which growth is on record?
Its growth is 0.944.

Which growth does the source give for `C#C[C@]1(OC(C)=O)CC[C@H]2[C@@H]3CCC4=CC(=NO)CC[C@@H]4[C@H]3CC[C@@]21CC` (mixture of isomers) [Norgestimate] (20 µM) here?
The growth was 1.25.

Which growth does the source give for `CC12CC3CC(C)(C1)CC(N)(C3)C2` [Memantine hydrochloride] (20 µM) here?
The growth was 1.01.

With `CC(CCc1ccccc1)NCC(O)c1ccc(O)c(C(N)=O)c1` (centres undefined) [Labetalol hydrochloride] (20 µM) as the molecule, how does the growth read?
The growth was 1.09.

With `CCCCc1oc2ccc(NS(C)(=O)=O)cc2c1C(=O)c1ccc(OCCCN(CCCC)CCCC)cc1` [Dronedarone hydrochloride] (20 µM) as the molecule, how does the growth read?
The growth was 0.948.

`CCN1CCCC(OC(=O)C(c2ccccc2)c2ccccc2)C1` (centres undefined) [Piperidolate hydrochloride] (20 µM) was tested. Which growth did it give?
Its growth is 1.1.

With `C[C@]1(Cn2ccnn2)[C@H](C(=O)O)N2C(=O)C[C@H]2S1(=O)=O` [Tazobactam] (20 µM) as the molecule, how does the growth read?
Its growth is 0.105.

For `O=C(CCCN1CCN(c2ccccn2)CC1)c1ccc(F)cc1` [Azaperone] (20 µM), which growth is on record?
Its growth is 1.12.

How did the growth turn out when `CC(=O)Nc1c(I)c(NC(C)=O)c(I)c(C(=O)O)c1I` [Diatrizoic acid dihydrate] (20 µM) was run?
Its growth is 1.28.

With `CN[C@@H]1[C@@H](O)[C@@H](O[C@@H]2[C@@H](O)[C@H](O[C@H]3OC(CN)=CC[C@H]3N)[C@@H](N)C[C@H]2N)OC[C@]1(C)O` [Sisomicin sulfate] (20 µM) as the molecule, how does the growth read?
The growth was 0.97.

With `CC(CN(C)C)C(C)(O)Cc1ccc(Cl)cc1` (centres undefined) [Clobutinol hydrochloride] (20 µM) as the molecule, how does the growth read?
The growth was 0.926.

With `CC(=O)[C@H]1CC[C@H]2[C@@H]3C[C@H](C)C4=CC(=O)CC[C@]4(C)[C@H]3[C@@H](O)C[C@]12C` [Medrysone] (20 µM) as the molecule, how does the growth read?
The growth was 1.08.

`CC(C(=O)O)c1ccc(-c2ccccc2)c(F)c1` (centres undefined) [Flurbiprofen] (20 µM) was tested. Which growth did it give?
The growth was 0.961.

`CCOC(=O)/C=C(C)/C=C/C=C(C)/C=C/c1c(C)cc(OC)c(C)c1C` [Etretinate] (20 µM) was tested. Which growth did it give?
Its growth is 1.04.

With `c1ccc2c(CC3=NCCN3)cccc2c1` [Naphazoline hydrochloride] (20 µM) as the molecule, how does the growth read?
Its growth is 0.845.

Which growth does the source give for `CCCCC(=O)N(Cc1ccc(-c2ccccc2-c2nnn[nH]2)cc1)[C@H](C(=O)O)C(C)C` [Valsartan] (20 µM) here?
The growth was 1.14.

Which growth does the source give for `COc1ccccc1O` [Guaiacol] (20 µM) here?
The growth was 0.997.

For `OC[C@H]1O[C@@H](O[C@@H]2[C@@H](CO)OC(O)(CO)[C@H]2O)[C@H](O)[C@@H](O)[C@H]1O` (mixture of isomers) [Lactulose] (50 µM), which growth is on record?
Its growth is 1.06.

With `CC(C)COC(=O)OCN1C(=O)CN(CCN2CC(=O)N(COC(=O)OCC(C)C)C(=O)C2)CC1=O` [Sobuzoxane] (20 µM) as the molecule, how does the growth read?
The growth was 0.986.

With `NS(=O)(=O)c1cc2c(cc1C(F)(F)F)NC(Cc1ccccc1)NS2(=O)=O` (centres undefined) [Bendroflumethiazide] (20 µM) as the molecule, how does the growth read?
The growth was 0.897.

With `CCOC(=O)[C@H](CCc1ccccc1)N[C@H]1CCc2ccccc2N(CC(=O)O)C1=O` [Benazepril hydrochloride] (20 µM) as the molecule, how does the growth read?
The growth was 1.03.

Which growth does the source give for `CC(=O)Oc1cc(C(C)C)c(OCCN(C)C)cc1C` [Moxisylyte hydrochoride] (20 µM) here?
Its growth is 1.11.

`O=C1c2c(O)ccc(O)c2C(=O)c2c(NCCNCCO)ccc(NCCNCCO)c21` [Mitoxantrone dihydrochloride] (20 µM) was tested. Which growth did it give?
Its growth is 0.733.

`Nc1cccc2c1C(=O)N(C1CCC(=O)NC1=O)C2=O` (centres undefined) [Pomalidomide] (20 µM) was tested. Which growth did it give?
The growth was 1.09.

With `CCCCOc1ccc(C(=O)CCN2CCCCC2)cc1` [Dyclonine hydrochloride] (20 µM) as the molecule, how does the growth read?
Its growth is 1.17.

Which growth does the source give for `OCC(O)CN1CCN(c2ccccc2)CC1` (centres undefined) [Dropropizine] (20 µM) here?
The growth was 0.934.

With `CN(C)CCC(c1ccc(Cl)cc1)c1ccccn1` (centres undefined) [Chlorpheniramine maleate] (20 µM) as the molecule, how does the growth read?
Its growth is 0.73.

`CNCC(O)c1ccc(OC(=O)C(C)(C)C)c(OC(=O)C(C)(C)C)c1` (centres undefined) [Dipivefrin hydrochloride] (20 µM) was tested. Which growth did it give?
The growth was 1.15.

How did the growth turn out when `CC(=O)O[C@H]1C[C@@]2(C)[C@@H](C[C@@H](O)[C@H]3[C@@]4(C)CC[C@@H](O)[C@@H](C)[C@@H]4CC[C@@]32C)/C1=C(\CCC=C(C)C)C(=O)O` [Fusidic acid sodium salt] (20 µM) was run?
The growth was 0.00767.

For `CCOc1ccccc1OCC1CNCCO1` (centres undefined) [Viloxazine hydrochloride] (20 µM), which growth is on record?
Its growth is 0.836.

How did the growth turn out when `OC[C@H]1O[C@@H](O[C@H]2[C@H](O)[C@@H](O)[C@H](O)O[C@@H]2CO)[C@H](O)[C@@H](O)[C@H]1O` [Lactose] (50 µM) was run?
Its growth is 0.993.

How did the growth turn out when `CCC(=O)c1ccc(O)cc1` [Paroxypropione] (20 µM) was run?
The growth was 0.967.

With `CCOc1ccc2ccccc2c1C(=O)N[C@@H]1C(=O)N2[C@@H]1SC(C)(C)[C@@H]2C(=O)O` [Nafcillin sodium salt monohydrate] (20 µM) as the molecule, how does the growth read?
Its growth is 0.

— the supplement of paper PMC12494721
